Data reported in PubChem BioAssay (NCI).
This is part of a sample that, as a whole, favours compounds with a hit. Of some 83,000 tested, about 20% had one in any assay.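 96-well plates, one dose, 48 hours. Percent growth reported; active if below 10.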 Unmarked numbers belong to inactive results. Activity calls are given as the source filed them. *1 amine or outer side, *2 acyl side, *3 side chain or, on linkers, in order; H or OH if unused. Where a SMILES comes first, the peptide text is derived from it. Bridges are numbered along the chain shown (N, C = ends). Roman numbers before positions name the chains, in order. [ ]: non-standard residue; d: D form. Actinocin(1to9) = Cc1c2oc3c(C)ccc(C(=O)[*:2])c3nc-2c(C(=O)[*:1])c(N)c1=O; NMeV = CN[CH](C(=O)O)C(C)C; Sar = CNCC(=O)O

Tests used:
Assay in all cases: NCI-60 one-dose screen, 48 h (100 = growth as untreated, 0 = no growth, -100 = all killed)
Details in all cases: 10 µM unless noted
T-47D breast = tested on: T-47D breast
BT-549 breast = tested on: BT-549 breast
MDA-MB-435 melanoma = tested on: MDA-MB-435 melanoma
SW-620 colon = tested on: SW-620 colon
MCF7 breast = tested on: MCF7 breast
HCT-116 colon = tested on: HCT-116 colon
HCC-2998 colon = tested on: HCC-2998 colon
KM12 colon = tested on: KM12 colon

| SMILES | growth (T-47D breast) | growth (BT-549 breast) | growth (MDA-MB-435 melanoma) | growth (SW-620 colon) | growth (MCF7 breast) | growth (HCT-116 colon) | growth (HCC-2998 colon) | growth (KM12 colon) |
| --- | --- | --- | --- | --- | --- | --- | --- | --- |
| CCCCCCCCCCCC(=O)OC(C)C(=O)NCCCC (stereo not given) | 97.9% | 92.5% | 112% | 98.5% | 94.7% | 94.4% | 80.2% | 105% |
| Cc1cc(=O)oc2cc(O)cc(O)c12 | 90.5% | 101% | 94.7% | 92% | 98% | – | 111% | 111% |
| CCCCCCCCCCCC[n+]1ccc2ccccc2c1 | 5.61% (active) | -73.4% (active) | -69.6% (active) | -30% (active) | -10.3% (active) | – | -84.7% (active) | -89.2% (active) |
| CCC(C)C(N)C(=O)NC(CC(N)=O)C(=O)NC(CC(C)C)C(=O)NC(CCCCN)C(=O)NC(C)C(=O)NC(CC(C)C)C(=O)NC(C)C(=O)NC(C)C(=O)NC(CC(C)C)C(=O)NC(C)C(=O)NC(CCCCN)C(=O)NC(CCCCN)C(=O)NC(C(=O)NC(CC(C)C)C(N)=O)C(C)CC (stereo not given) | 93.9% | 134% | 77.7% | 103% | 97.4% | 82.5% | – | 90.2% |
| CCCCCCCCCCCCNCCCc1ccccc1 | 54.9% | 85.9% | 100% | 46.1% | 25.4% | 20.4% | – | 27.2% |
| [Cl-].[Rh+3].c1ccc(-c2ccnc3c2ccc2c(-c4ccccc4)ccnc23)cc1.c1ccc(-c2ccnc3c2ccc2c(-c4ccccc4)ccnc23)cc1.c1ccc(-c2ccnc3c2ccc2c(-c4ccccc4)ccnc23)cc1 | 50.4% | 42.9% | 72.5% | 99.2% | 63.3% | 87.3% | – | 59.3% |
| Cc1cc(Br)c2nsnc2c1[N+](=O)[O-] | 25.1% | 45% | 21.1% | 33.6% | 10.1% | 26.3% | – | 9.82% (active) |
| O=C(CCl)N(c1ccccc1)c1ccccc1 | 110% | 106% | 98% | 108% | 102% | – | 119% | – |
| O=C(/C=C/C(Cl)(Cl)Cl)Nc1ccc(Cl)cc1 | 94.6% | 102% | 105% | 110% | 99.8% | 104% | 108% | 132% |
| CCCc1cc(=O)oc2c3c(c4c(c12)OC(C)(C)CC4)OC(C)[C@H](C)[C@@H]3O (stereo not given in full) | 67.9% | 108% | 112% | 84.3% | 70% | – | 116% | 97.8% |
| CC(CSc1n[nH]c(=S)s1)c1ccccc1 (stereo not given) | 110% | 112% | 109% | 112% | 102% | 105% | – | 113% |
| NC(=S)N/N=C\c1nccc2c(N)cccc12 | 11% | 41% | 30.3% | 37.2% | 22.1% | 19.2% | 44.4% | 26.7% |
| CC/C(=C(/CC)c1ccc(O)cc1)c1ccc(O)cc1 | 72.4% | 64.3% | -18.7% (active) | 44.6% | 26.2% | – | 70.2% | 44.1% |
| NC(=Nc1nc(-c2ccccn2)cc2ccccc12)c1ccccn1 | 16.4% | 23.3% | 22.9% | 11.8% | 9.19% (active) | 5.82% (active) | – | 16% |
| Cc1c(O)ccc(SC#N)c1C | 94% | 104% | 105% | 103% | 116% | 88% | 96.5% | 97.2% |
| C/C=C/c1cc2c(c(=O)o1)C(=O)[C@@H](O)[C@H](C)O2 | 20.4% | 18.2% | 65.6% | 19.5% | 26.1% | 14.1% | 79.5% | 42.2% |
| Cc1ccc(Nc2ccc(O)c3c2C(=O)c2c(O)ccc(Nc4ccc(C)cc4)c2C3=O)cc1 | 96.9% | 113% | 104% | 103% | 98% | – | 113% | 112% |
| CC(C)=C1C=C2CC[C@@H]3[C@](C)(CCC[C@@]3(C)C(=O)O)[C@H]2CC1 | 97.6% | 126% | 101% | 102% | 95.9% | 107% | – | 101% |

| SMILES | growth (T-47D breast) | growth (BT-549 breast) | growth (MDA-MB-435 melanoma) | growth (SW-620 colon) | growth (MCF7 breast) | growth (HCT-116 colon) | growth (HCC-2998 colon) | growth (KM12 colon) |
| --- | --- | --- | --- | --- | --- | --- | --- | --- |
| COC(=O)c1nc(=S)[nH]c(C(=O)OC)c1C(=O)c1ccc(Cl)c(Cl)c1 | 100% | 129% | 106% | 106% | 97.4% | 106% | 113% | 112% |
| C(=N\Nc1ccc2ccccc2n1)/c1ccccn1 | 18.9% | 43.9% | 37.5% | 23.5% | 15.9% | 18.4% | 17.1% | 29.1% |
| CCC(C)C1NC(=O)C(NC(=O)c2c3nc4c(C(=O)NC5C(=O)NC(C(C)CC)C(=O)N6CCCC6C(=O)N(C)CC(=O)N(C)C(C(C)C)C(=O)OC5C)ccc(C)c4oc-3c(C)c(=O)c2N)C(C)OC(=O)C(C(C)C)N(C)C(=O)CN(C)C(=O)C2CCCN2C1=O (stereo not given) (I: TIP[Sar][NMeV] / II: TIP[Sar][NMeV]; ester I:1-I:C, II:1-II:C; linker I:N-II:N via Actinocin(1to9); configuration not given here) | -8.27% (active) | -41.6% (active) | -91.1% (active) | -20.8% (active) | -26.2% (active) | 0.361% (active) | – | -25.6% (active) |
| Cc1ccc(NC2=CC(=O)C(=O)c3ccccc32)cc1 | 21.1% | -41.1% (active) | -80.5% (active) | -19.6% (active) | -57.4% (active) | – | 28.4% | 22.1% |
| O=Nc1ccc2ccccc2c1O | 51.5% | 100% | -73.9% (active) | 61.8% | 69.9% | 6.58% (active) | 103% | 79.3% |
| CC1C(c2ccccc2)OCCN1C(=S)Nc1ccc(S(=O)(=O)N2CCCCC2)cc1 (stereo not given) | 96.9% | 97.6% | 89.4% | 87.6% | 91.3% | 91.8% | – | 92.1% |
| N#CC1c2ccccc2C=CN1C(=O)CCCl (stereo not given) | 52.4% | 92.1% | 94% | 55.8% | 24.8% | – | 110% | 86.4% |
| NC(=S)N/N=C/c1ncccc1O | 25.2% | 35.4% | 29.6% | 35% | 6.89% (active) | 5.32% (active) | – | 25.9% |
| CCCCCCCCCCCCN1C(C)=CS/C1=C\C=C\c1scc(C)[n+]1CCCCCCCCCCCC | 13.8% | 23.7% | 13.6% | 30.7% | 7.9% (active) | 17.7% | 28.4% | 14.8% |
| CN1CSC(=S)N(Cc2ccccc2)C1 | 43.1% | 80.3% | 77.9% | 35.4% | 33.5% | 25.9% | – | 40.8% |
| COc1ccc2nc3cc([N+](=O)[O-])ccc3c(NNc3ccccc3)c2c1 | 77.9% | 67.3% | 107% | 86.1% | 72.9% | 41.2% | – | 81.7% |
| Oc1cc(Cl)ccc1Cc1ccc(Cl)cc1O | 29.2% | 33.9% | 46.2% | 81.2% | 68.3% | – | 88.1% | 98.7% |
| CN=C(N)N/N=C(\C)c1ccc2c(c1)Cc1ccccc1-2 | -65.4% (active) | -6.1% (active) | -73.1% (active) | -88.9% (active) | -99.3% (active) | – | -98.5% (active) | – |
| CCN(CC)c1ccc(/C=C\C(=O)c2ccc(NC(C)=O)cc2)cc1 | 76.3% | 94.8% | 10.9% | 42.5% | 71.3% | 58.6% | 77.9% | 48.1% |
| c1ccc(C2NCCNC2c2ccccc2)cc1 (stereo not given) | 104% | 103% | 102% | 101% | 103% | 104% | – | 110% |
| Oc1ccc(Nc2ccc3ccccc3c2)cc1 | 52.6% | 74.3% | 51.3% | 66.2% | 64.7% | 70.8% | – | 35.6% |
| O=C1/C(=C\c2ccc([N+](=O)[O-])cc2)CS(=O)(=O)C/C1=C/c1ccc([N+](=O)[O-])cc1 | -56% (active) | -82.2% (active) | -75% (active) | -71.6% (active) | -58.5% (active) | -100% (active) | – | -89.4% (active) |
| CC(C)c1ccc(C(=O)OC2CCCC2)cc1 | 91.2% | 97.5% | 101% | 99.7% | 95.7% | – | 99% | 99.9% |
